From PubChem BioAssay
DT40 TDP1 no CPT: qHTS for Inhibitors of human tyrosyl-DNA phosphodiesterase 1 (TDP1): qHTS in cells in absence of CPT | AID 686978, 2013 | Potency, µM (top dose mostly 46.2 µM), for inactives: at the highest dose activity change, negative = growth inhibition, hits mostly inhibitors | DT40 Tdp1-/- hTDP1 cells, no CPT, ATP luminescence, 48 h | hit rate 15% among 420,000; further: potency means the concentration at half of the fitted maximal effect; on the % scale 0 is the no-effect control and ±100 the full control effect; nearly all actives have a fitted effect of over 55% in size
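Growth of hTDP1-complemented DT40 Tdp1-knockout cells is measured by ATP luminescence after at least 48 hr compound exposure at 37 °C, with DMSO substituting for the 20 nM CPT used in the parallel screen.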
IL1B secr inh: inflammasome signaling inhibition, IL-1 beta readout | THP-1 LPS/ATP IL-1B secretion, AlphaLISA, 16 h; hits give low values | activity change, % at 57.5 µM | hit rate 4.7% among 360,000 | AID 743279; in the data active means activity change below about -50%; inconclusive means mostly about -30% to -49%; further: on the % scale 0 is the no-effect control and ±100 the full control effect
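THP-1 cells pretreated 1 hr with compounds (up to 57.5 uM final), then stimulated with LPS (250 ng/mL final) plus ATP (1.25 mM final); secreted IL-1B measured by AlphaLISA after 16 hr, decreased signal indicating inhibition.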
TDP1 cell CPT: DT40-hTDP1 cell growth loss with CPT | Potency, µM (titrated, usually from 46.2 µM), for the others: at the top dose activity change, negative = growth inhibition, usual class: inhibitors | chicken DT40 Tdp1-/-;hTDP1 cells + 20 nM CPT, ATP luminescence, 48 h | hit rate 12% among 420,000; further: potency means the concentration at half of the fitted maximal effect; on the % scale 0 is the no-effect control and ±100 the full control effect; nearly all actives have a fitted effect of over 55% in size
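Cell growth measured by CellTiter-Glo luminescence after a minimum 48 h, 37 C compound exposure with 20 nM CPT in Tdp1-knockout DT40 cells stably expressing hTDP1, seeded 400/well; qHTS titration format.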
ClpP mod: qHTS Assay for Activators of ClpP | Potency, µM (titrated, usually from 57.5 µM), without a hit: top-dose activity change, negative = active | hit rate 1.9% among 340,000 | purified B. subtilis ClpP, FRET peptide cleavage, 20 min | AID 651965, 2013; active means well fitted falling curve with a large enough effect; inconclusive means small, poorly fitted or top-dose-only effect; inactive means no such curve, though single readings can be large or run the other way; further: potency means the concentration at half of the fitted maximal effect; the source files actives as falling curves though it sought activators and does not explain the sign; nearly all actives have a fitted effect of over 65% in size
Target sequence (P80244 whole entry, looked up): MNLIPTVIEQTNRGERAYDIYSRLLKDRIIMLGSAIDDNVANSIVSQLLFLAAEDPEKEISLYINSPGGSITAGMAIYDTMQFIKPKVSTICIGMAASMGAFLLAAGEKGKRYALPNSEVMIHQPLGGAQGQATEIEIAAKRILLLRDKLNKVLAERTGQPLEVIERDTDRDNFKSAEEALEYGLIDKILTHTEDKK
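FRET quenching reversal measured ClpP activation: 10 microg/mL B. subtilis ClpP at pH 8 with the FRET-FV decapeptide, read at 430 nm after 320 nm excitation. The 20-min minus 0-min signal was scaled between DMSO/no-enzyme wells and ADEP (5.8 microM final).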
D3 antag: antagonists of human D3 dopamine receptor; P35462; D3R cells, DiscoveRx beta-arrestin luminescence, antagonist mode; hits give low values; max response, negative = inhibition, %; hit rate 2.5% among 360,000; AID 652054; in the data active means max response below about -50%; inconclusive means no clear call, values can overlap the other calls; further: on the % scale 0 is the no-effect control and ±100 the full control effect
Target sequence (P35462 whole entry, looked up): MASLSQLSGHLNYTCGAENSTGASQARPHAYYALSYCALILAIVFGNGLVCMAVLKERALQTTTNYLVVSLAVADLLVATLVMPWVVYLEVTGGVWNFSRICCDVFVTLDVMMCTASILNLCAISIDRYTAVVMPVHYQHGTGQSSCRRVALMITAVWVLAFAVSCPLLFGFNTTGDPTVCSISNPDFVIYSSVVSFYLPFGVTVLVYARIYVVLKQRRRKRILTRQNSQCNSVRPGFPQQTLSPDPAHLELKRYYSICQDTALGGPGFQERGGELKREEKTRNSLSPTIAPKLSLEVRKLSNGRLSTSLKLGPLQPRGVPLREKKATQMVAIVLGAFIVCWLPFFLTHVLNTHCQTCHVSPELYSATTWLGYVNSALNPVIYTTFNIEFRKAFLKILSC
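Cells plated overnight at 1500 cells/well, then exposed to library compounds with dopamine controls for 90 minutes at 37 degrees C. DiscoveRx reagent added for 30–60 minutes at room temperature; luminescence read, quantitative HTS format.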
DRD3 agonist: agonists of human D3 dopamine receptor. P35462. D3R DiscoveRx beta-arrestin cells, luminescence, 90 min. max activation, %. hit rate 0.58% among 410,000. AID 652048; in the data active means max activation above about 30%; further: 0% is about no effect
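Agonist mode: compounds and dopamine controls were applied to plated cells for 90 min at 37 degrees C after an overnight attachment at 1500 cells/well. Luminescent read-out followed 30 - 60 minutes at room temperature with DiscoveRx detection reagent.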
An asterisk follows results filed as active; u = inconclusive; x = no result given; ! = not active in a repeat; [ ] = remark or other dose. Sampled rows, rich in hits. Any-hit rate of the full collection: about 21%. Unless noted, the call rests on the fitted dose curve; in most records, active means well fitted inhibition curve with a large enough effect; inconclusive means small, poorly fitted or top-dose-only effect; inactive means flat fitted curve, though single readings scatter.

SMILES	DT40 TDP1 no CPT	IL1B secr inh	TDP1 cell CPT	ClpP mod	D3 antag	DRD3 agonist
CC[C@]12c3[nH]c4cc(CCC(=O)N(C)C)ccc4c3CCN1C(=O)[C@@H](CC(=O)NCCc1ccccn1)C[C@@H]2C(=O)N1CCN(C(=O)C2CC2)CC1	-1.7%	-19.9	7.4%	0.4%	15.4	8.4
COC(=O)C1(CC2CC(c3cccc(Br)c3)=NO2)CCN(C(=O)OC(C)(C)C)CC1 (centres undefined)	u	-8.8	u	0.6%	-2.1	2.1
O=Cc1cn(CC(=O)N2CCCc3ccccc32)c2ccccc12	5.8µM*	18.8	5.8µM*	0.8%	-56.5*	-5.9
COc1ccccc1/C=C/C(=O)OCCN1CCOCC1	-4.6%	2.1	-0.1%	25.1µM*	5.1	-5.7
O=C(O)c1cccnc1SCc1cccc(Cl)c1	u	92.3	u	-0.3%	5.4	5.4
c1ccc2c(c1)NCCS2	u	9.1	u	x	6.9	-3.3
COCCNc1nc(NCc2ccccc2OC)c2sccc2n1	16.4µM*	-25.2	23.1µM*	-16.4%	0.1	-9.1
Cc1ccc(C(=O)NC(=O)OCCn2c(C)cnc2[N+](=O)[O-])cc1	-12.9%	3.9	12.1%	x	10.6	3.6
O=C(CSc1nnc(C2CC2)n1-c1ccccc1)NCCc1ccccc1	-23.7%	-10.2	0.1%	-2.9%	-60.1*	-3.0
Cc1ccc(N2C(=O)C3C4C=CC(CNC(=S)N5CCN(c6ccccn6)CC5)(O4)C3C2=O)cc1 (centres undefined)	18.4µM*	-9.2	23.1µM*	-17.2%	-6.7	-0.1
C=CCC[C@H](Cc1ccc(F)cc1)C(=O)OC[C@H](C)NC(=O)[C@H](CC=C)CC(=O)NCCO	u	-10.5	u	-0.1%	0.0	2.7
Cn1c(=O)c(NC2CCCCC2)c2c3c(cccc31)C(=O)c1ccccc1-2	u	-66.4*	u	x	-2.5	-2.6
CCOC(=O)c1c(C)c(C(=O)Nc2cc(OC)ccc2OC)c(C)n1CC	18.4µM*	-1.7	6.51µM*	-3.7%	8.2	16.1
COc1cccc(N2CCN(C(=O)c3cccn3-c3nnc(N4CCCC4)s3)CC2)c1	u	x	u	-3.5%	x	0.3
Cc1c(C(=O)Nc2ccccc2Cl)oc2ccc(S(=O)(=O)N3CCCCCC3)cc12	13µM*	x	5.8µM*	-9.8%	x	-6.9
Cc1ccc(Cl)cc1NC(=O)Nc1nnc(N(C)Cc2ccccc2)s1	23.1µM*	x	20.6µM*	-0.2%	x	-7.6
O=C(CCNS(=O)(=O)c1ccc(OC(F)(F)F)cc1)NCCc1c[nH]c2ccccc12	23.1µM*	-7.6	14.6µM*	0.0%	-1.1	-20.1
O=C(N/N=C/c1ccc(O)c2ncccc12)c1cccc(Br)c1	4.61µM*	120.7	3.66µM*	x	0.2	15.9
CN(C)CCCN(C(=O)c1ccc(S(=O)(=O)N2CCCCCC2)cc1)c1nc2ccc(F)cc2s1	u	-105.4*	u	-0.4%	-28.6	-17.0
Cc1ncc2c(c1CNC(=O)CN1CCCCC1)CCN(C(=O)c1ccc(F)cc1Cl)C2	-15.2%	x	6.2%[9.04 µM]	x	x	x
NC(=S)N/N=C/c1ccccc1O	u	5.5	u	-25.5%	2.4	1.3
O=C(O)CN1C(=O)NC2(CCCc3ccccc32)C1=O (centres undefined)	-12.7%	-7.1	15.9%	x	-19.4	-6.4
Cc1ccc(NC(=O)c2cc(N3C(=O)C=CC3=O)ccc2N2CCOCC2)cc1	2.31µM*	-62.8*	0.82µM*	x	6.7	0.2
Oc1ccc(/C(Cc2ccccn2)=N\Nc2ccccc2)c(O)c1	u	-179.7*	u	x	-2.0	-0.8
COc1ccc(-c2cn(Cc3cccc(OC)c3)nn2)cc1	11.2µM*!	-16.1	12.6µM*!	1.1%	19.1	1.0
SMILES	DT40 TDP1 no CPT	IL1B secr inh	TDP1 cell CPT	ClpP mod	D3 antag	DRD3 agonist
Nc1nc2c(ncn2[C@@H]2O[C@H](CO)[C@@H](O)[C@H]2O)c(=O)[nH]1	3.7%	x	18.2%	x	x	x
CCn1c2ccccc2c2cc(CN3CCN(Cc4ccccc4Cl)CC3)ccc21	u	x	u	u	x	-17.9
CC1=C(C(=O)OCC(C)C)C(c2ccccc2Cl)NC(=O)N1C (centres undefined)	13µM*	-15.0	8.2µM*	-2.2%	26.0	-0.3
Cc1cc(C)n(-c2nc(SCC(=O)Nc3nccs3)c3c4c(sc3n2)COC(C)(C)C4)n1	23.1µM*	-0.4	u	-4.4%	-5.4	-2.3
CCOC(=O)c1nn(-c2ccc(C)cc2)c(=O)cc1OCC(=O)Nc1ccc(OC)cc1	-16.1%	10.1	-3.5%	8.91µM*	9.9	2.2
Fc1cccc(Cl)c1CSc1nnc(COc2cccc3cccnc23)o1	-25.6%	-50.5*	-21.9%	-8.7%	6.9	7.5
O=C(CN1CCN(c2ccccc2)CC1)Nc1cccc([N+](=O)[O-])c1	-19.6%	7.8	-13.5%	x	u	-15.9
CC(=O)Nc1ccc(-c2ccnc3c2CC(C)(C(=O)NCCN(C)C)O3)cc1 (centres undefined)	u	3.8	-4.2%	4.8%	0.0	3.2
Cn1c(=O)c2c(nc(CN3CCN(Cc4ccccc4)CC3)n2Cc2cccc(Cl)c2)n(C)c1=O	16.4µM*	-20.1	23.1µM*	-3.0%	-51.2*	-10.1
O=C1Nc2ccc(Br)cc2C1=Nc1cccnc1	8.2µM*	32.9	11.6µM*	1.4%	u	-16.5
Cn1c(=O)c2c(-c3ccc(Cl)cc3)n(CCc3ccccc3)cc2n(C)c1=O	23.1µM*	x	u	4.0%	x	-4.3
OC[C@H]1O[C@@H](n2cnc3c2NC=NC[C@H]3O)C[C@@H]1O	-16.6%	x	-13.3%	x	x	44.2*
COc1ccc(N2C(=O)C3C4c5ccccc5C(C=Nc5ccc(C)cc5C)(c5ccccc54)C3C2=O)cc1 (centres undefined)	u	0.0	u	-5.4%	-4.0	1.8
CCCSc1ncc(Cl)c(C(=O)NCc2ccc(C)cc2)n1	-27.0%	x	-28.5%	4.8%	x	0.6
